PLK1 PBD inh – blocks phosphopeptide binding to human PLK1 polo-box domain. P53350. Plk1 PBD binding of FITC phosphopeptide, fluorescence polarization. Potency, µM, hits mostly inhibitors. 2.8% of 360,000 active. AID 720504; also: series mostly up to about 57 µM; nearly all actives have a fitted effect of over 65% in size
G9a block – blocks human histone lysine methyltransferase G9a; Q96KQ7; G9a H3K9 monomethylation, AlphaScreen, 2 h; 8.8% of 350,000 active; Potency, µM (titrated, usually from 102 µM), actives largely listed as inhibitors; also: nearly all actives have a fitted effect of over 75% in size
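Step 1: enzyme (final 20 nM) with compound, 15 min RT. Step 2: substrate peptide 500 nM and SAM 20 uM, 2 h RT. Step 3: anti-H3K9me1 antibody and AlphaScreen beads, 10 min, then plate read.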
Sfp PPTase inh – Sfp phosphopantetheinyl transferase inhibition; Biochemical Sfp PPTase activity, qHTS; Potency, µM, most hits filed as inhibitors; Q9F4F7; 3.5% of 310,000 active;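 also: the enzyme is Sfp with the accession as filed and its product quenches rhodamine fluorescence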
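Buffer: 50 mM Hepes-Na pH 7.6, 10 mM MgCl2, 0.01% Nonidet P-40, 0.01% BSA. Enzyme 15 nM, pre-exposed to compound 15 min; substrates then added and fluorescence change tracked over 30 min.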
BAZ2B inh – BAZ2B (human) inhibition; AID 504333; Potency, µM (top dose mostly 114 µM), actives largely listed as inhibitors; Q9UIF8; 4.4% of 360,000 active; AlphaScreen BAZ2B-H3K14Ac peptide displacement; also: nearly all actives have a fitted effect of over 60% in size
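Complex of BAZ2B and biotin-H3K14Ac (50 nM apiece) forms over 30 min at RT, then faces library compounds up to 110 uM for another 30 min; AlphaScreen beads added, 20 min dark incubation, luminescence read.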
JMJD2A Tudor inh – inhibitors of human JMJD2A Tudor domain; O75164; AlphaScreen JMJD2A-Tudor / H3K4me3 peptide binding; Potency, µM (titrated, usually from 114 µM), hits mostly inhibitors; 4.4% of 390,000 active; also: nearly all actives have a fitted effect of over 50% in size
Target sequence (O75164 whole entry, looked up, the tested form may be a part): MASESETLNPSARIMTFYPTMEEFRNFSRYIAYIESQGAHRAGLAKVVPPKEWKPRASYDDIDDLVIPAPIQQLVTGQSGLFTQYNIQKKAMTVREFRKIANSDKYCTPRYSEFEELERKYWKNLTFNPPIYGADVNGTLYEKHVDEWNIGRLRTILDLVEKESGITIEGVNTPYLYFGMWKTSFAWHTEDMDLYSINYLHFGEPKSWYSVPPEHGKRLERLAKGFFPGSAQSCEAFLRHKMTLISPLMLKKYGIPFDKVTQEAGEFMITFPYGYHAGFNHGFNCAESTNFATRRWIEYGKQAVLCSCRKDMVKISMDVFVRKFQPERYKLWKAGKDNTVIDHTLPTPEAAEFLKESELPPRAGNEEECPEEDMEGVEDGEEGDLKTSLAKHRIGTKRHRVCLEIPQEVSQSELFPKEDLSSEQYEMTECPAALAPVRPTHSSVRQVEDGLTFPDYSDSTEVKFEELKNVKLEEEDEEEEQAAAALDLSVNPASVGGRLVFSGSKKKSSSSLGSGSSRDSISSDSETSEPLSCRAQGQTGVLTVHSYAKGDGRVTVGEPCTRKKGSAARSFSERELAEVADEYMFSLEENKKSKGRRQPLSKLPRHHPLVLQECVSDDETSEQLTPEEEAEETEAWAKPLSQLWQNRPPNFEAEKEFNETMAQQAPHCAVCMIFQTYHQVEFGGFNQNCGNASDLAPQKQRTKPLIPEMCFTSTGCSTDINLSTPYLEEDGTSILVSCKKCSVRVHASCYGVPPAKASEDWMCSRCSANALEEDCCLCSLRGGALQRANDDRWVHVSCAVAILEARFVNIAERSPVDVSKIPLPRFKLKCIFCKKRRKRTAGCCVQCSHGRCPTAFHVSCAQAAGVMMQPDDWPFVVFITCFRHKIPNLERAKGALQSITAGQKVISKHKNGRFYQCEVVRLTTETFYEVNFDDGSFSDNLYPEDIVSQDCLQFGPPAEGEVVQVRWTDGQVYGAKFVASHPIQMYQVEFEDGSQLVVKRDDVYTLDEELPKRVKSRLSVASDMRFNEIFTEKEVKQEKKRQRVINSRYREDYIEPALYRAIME
HP1b binding inh – blocks HP1-beta chromodomain binding to methylated histone tails; AID 540317; Potency, µM (doses to about 114 µM), most hits filed as inhibitors; P83916; AlphaScreen HP1-beta / biotin-H3K9me3 peptide binding; 0.56% of 390,000 active; also: nearly all actives have a fitted effect of over 70% in size
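Compound inhibition of the preformed complex between 50 nM HP1-beta and 50 nM biotinylated H3K9me3 peptide was read by AlphaScreen. Buffer was PBS pH 7.4 with 0.01% Tween-20. Incubations ran 30 min at room temperature, with 10 ug/mL donor/acceptor beads.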
Numbers stand for hits; 0 = inactive; ? = inconclusive; - = not tested or not shown; ! = a repeat was not active; [ ] = another dose, or the depositor's remark. The list is not random: actives were taken first. Their share in the collection is about 12%. Calls follow the shape of the dose curve; as a rule, active = well fitted curve in the direction sought with a large enough effect; inconclusive = small, poorly fitted or top-dose-only effect, or another doubt; inactive = no such curve, though single readings can be large; an effect the other way counts as inactive or inconclusive.

SMILES	PLK1 PBD inh	G9a block	Sfp PPTase inh	BAZ2B inh	JMJD2A Tudor inh	HP1b binding inh
Nc1nnc(CC(=O)N/N=C/c2cc([N+](=O)[O-])cc(Br)c2O)s1	?	22µM	0	50µM	79µM	0
C=C1C(=O)O[C@@H]2[C@H]3O[C@]3(C)CC/C=C(\C)CC[C@@H]12	0	7.9µM	0	-	0	0
O=C(/C=C/c1ccccc1Cl)c1cccnc1	?	35.5µM	31.6µM	0	0	0
COCCNC(=O)CNC(c1ccccc1)c1ccccc1	-	45µM	45µM	56µM	-	-
CC12CCC(=O)N1C(C(=O)Nc1cc(Cl)ccc1N1CCCC1)CS2 (centres undefined)	0	?	-	0	0	0
CCC(C)Sc1nnc(NS(=O)(=O)Cc2ccccc2)s1 (centres undefined)	0	32µM	0	0	0	0
O=C(NCc1ccccc1Cl)c1ccc(CS(=O)Cc2ccc(Cl)cc2)o1 (centres undefined)	0	0	0	0	0	0
CN(C)C(CNC(=O)C1CCN(S(=O)(=O)c2cc(Cl)ccc2Cl)CC1)Cc1ccccc1 (centres undefined)	0	-	-	-	0	0
Cc1ccc(/C=N/N2CCN(Cc3cccc4ccccc34)CC2)o1	0	44.7µM	?	50.1µM	50.1µM	?
CCc1ccc(CN2CCSCC2)cc1	0	-	0	?	2.2µM	?
CCOC(=O)/C(=C\c1ccc(Cl)cc1)c1nc2sc(C)c(C)c2c(=O)[nH]1	7.52µM	25.1µM	39.8µM	0	?	?
Cc1cc(C)cc(NC(=S)Nc2cccc3cnccc23)c1	?	18µM	25µM	?	0	?
CCc1ccc(OCC(=O)Nc2cc(-c3nc4cc(C)ccc4o3)ccc2C)cc1	-	?	-	0	0	0
CCN(CCCNC(=O)CSc1cc(=O)n(C)c2ccccc12)c1ccccc1	-	?	-	-	?	0
CC(=O)Nc1cccc(NC(=O)CSc2nc(C)c(C)c(C)c2C#N)c1	?	10µM	?	0	0	0
CN1C(=O)c2ccccc2C(C(=O)O)C1c1cn(C)c2ccccc12 (centres undefined)	?	0	0	0	45µM	?
CCOc1nc(Nc2ccccc2F)nc(OCC)n1	0	0	0	0	0	0
COc1cc2nc(Nc3ccc(F)cc3)nc(N)c2cc1OC	0	79µM	?	0	0	0
O=C(NNC(=O)c1n[nH]c2ccccc12)c1ccccc1	0	0	-	0	0	0
O=C(CN1CCc2ccccc2C1)NCc1ccco1	0	?	0	0	0	0
NC(=S)NNC(=O)[C@@H]1CCCC[C@@H]1C(=O)O	21µM	45µM	?	0	?	0
Cc1cc(F)ccc1NCc1ccncc1	0	0	0	0	0	0
CC(=O)N1CCC2(CC1)CN(Cc1ccccc1)C2	-	0[12.7 µM]	0	-	-	-
Cc1ccc(-c2n[nH]c(=S)n2/N=C/c2c(C)[nH]n(-c3ccccc3)c2=O)cc1	0	1.3µM	50µM	-	?	0
CCC(C)(C)C1CCc2[nH]nc(C(=O)NC(C)C)c2C1 (centres undefined)	0	0[2.33 µM]	-	0	0	0
SMILES	PLK1 PBD inh	G9a block	Sfp PPTase inh	BAZ2B inh	JMJD2A Tudor inh	HP1b binding inh
Cc1ccccc1Nc1ncnc2c1c(-c1ccccc1)cn2-c1ccc(F)cc1	-	0	-	0	0	0
COc1ccc2[nH]cc(CCNc3nc(-c4ccc(N(C)C)cc4)nc4ccccc34)c2c1	-	0[0.501 µM]	17.8µM	-	-	-
Cc1ccc(-n2ncc(C(=O)NCCc3ccccc3)c2C2CCN(C(=O)OC(C)(C)C)CC2)c(C)c1	-	0	-	0	0	0
CC(=O)Nc1cc(-c2ccccc2)ccc1O	0	28.2µM	0	0	0	0
O=C(CSc1nnc2ccccn12)N1CCc2ccccc2C1	0	?	0	0	0	0
NC(=O)OC[C@H](O)COc1ccc(Cl)cc1	-	0[21.5 µM]	0	-	-	-
CSc1ccc(CNC(=O)c2sc3ncnc(N(C)C4CCCCC4)c3c2C)cc1	-	0	-	0	0	0
C=CCN(CC=C)C(=O)COC(=O)c1ccc(Sc2ncn[nH]2)c([N+](=O)[O-])c1	0	28µM	0	?	0	0
Cc1nn(Cc2ccc(Cl)cc2)c(C)c1NC(=O)CSc1nc2c(c(C(F)(F)F)n1)CCc1ccccc1-2	0	0[0.501 µM]	35.5µM	0	0	0
CCC1=C2CC[C@H]3C(=O)N(c4ccccc4)C(=O)[C@H]3[C@H]2[C@@]2(Cc3ccccc3)C(=NCC3CC3)OC(=O)N2C1=O	-	-	0	-	-	-
COc1cc(C)ccc1OCCOCCOc1c(C)cc(C)cc1Br	0	0	0	0	0	0
C#CC1CN(Cc2ccccc2)CC(C#C)N1C (centres undefined)	30µM	0[12.7 µM]	0	?	0	0
COc1ccccc1C(CCN(Cc1ccccc1)C(C)=O)c1ccco1 (centres undefined)	0	0[12.7 µM]	56µM	?	0	0
COc1ccccc1/C=C/C=N/n1c(-c2ccco2)n[nH]c1=S	?	1.3µM	?	?	28µM	0
COCCN(C(=O)COC(=O)CCc1ccccc1OC)c1c(N)n(Cc2ccccc2)c(=O)[nH]c1=O	0	12.6µM	-	0	0	0
O=C(c1cccs1)N1N=C(c2ccc(O)cc2)CC1c1ccccc1 (centres undefined)	0	0	18µM	0	0	0
COc1ccc(NC(=O)/C(Cl)=C(/Cl)S(=O)Cc2ccc(Cl)cc2)cn1 (centres undefined)	1.3µM	11µM	11µM	0	0	0
COc1ccccc1NC(=S)N1CCCc2ccccc21	0	0	0	0	0	0
C=C/C(C)=C/[C@@]1(C)SC(=O)C(C)=C1O	-	0[12.7 µM]	-	-	-	-
O=S(=O)(NN=Cc1ccc(O)cc1O)c1cc(Cl)c(Cl)cc1Cl	0	-	-	-	0	0
C/C(=N/NS(=O)(=O)c1ccc(C)c(C)c1)c1ccncc1	0	0[0.501 µM]	0	0	0	0
COc1ccc(-c2nc(CCl)cs2)cc1	0	25.1µM	0	0	0	0
OC(CON=C1c2ccccc2-c2ccccc21)CN1CCNCC1 (centres undefined)	0	50µM	0	20µM	3.5µM	?
CNCCCOc1ccc(C)cc1Br	0	?	0	56µM	3.2µM	?

High-throughput results (PubChem BioAssay)
